According to PubChem BioAssay AID1159580 (chemical genetic matrix, 2015):
Among all 5,500 compounds or so, about 2,000 (36%) were called active. About 18% were inconclusive and are not listed. Cut-off read from the data, not from the text of the source: active = normalized growth mostly below about 0.91 (no sharp cut-off); inconclusive = no clear call, values can overlap the other calls; inactive = mostly above about 0.92. Some of the results follow.

Assay: chemical genetic growth profiling, strain panel (AID 1159580);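 note: tested at 20 µM; growth read once vehicle control cultures reached saturation at 30 °C; 1 = growth at the plate median or of vehicle wells; lower values mean less growth of the strain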
Details: S. cerevisiae deletion strains, growth OD

Measured: normalized growth

NCCNS(=O)(=O)c1cccc2cnccc12
inactive: locus YAL040C, strain CLN3, stronger effect = lower value 1.02 | locus YCL061C, strain MRC1 (second series), stronger effect = lower value 1.01 | locus YDR363W, strain ESC2, stronger effect = lower value 0.973 | locus YER002W, strain NOP16, stronger effect = lower value 0.988 | locus YGR078C, strain PAC10, stronger effect = lower value 0.968 | locus YGR229C, strain SMI1, stronger effect = lower value 0.972 | locus YNL128W, strain TEP1, stronger effect = lower value 0.986 | locus YNL153C, strain GIM3, stronger effect = lower value 1.05 | locus YNL175C, strain NOP13, stronger effect = lower value 0.958 | locus YNL197C, strain WHI3, stronger effect = lower value 0.917 | locus YNL224C, strain SQS1, stronger effect = lower value 0.98 | locus YNL322C, strain KRE1, stronger effect = lower value 0.98 | locus YOR083W, strain WHI5 (second series), stronger effect = lower value 0.923 | locus YPL241C, strain CIN2, stronger effect = lower value 0.998

Cc1nc(N)cc(C[n+]2csc(CCO)c2C)n1
inactive: locus YAL021C, strain ccr4, stronger effect = lower value 0.946 | locus YAL026C, strain drs2, stronger effect = lower value 0.974 | locus YAL030W, strain snc1, stronger effect = lower value 0.981 | locus YBL061C, strain skt5, stronger effect = lower value 0.983 | locus YBR009C, strain hhf1, stronger effect = lower value 0.979 | locus YBR023C, strain chs3, stronger effect = lower value 0.998 | locus YBR171W, strain sec66, stronger effect = lower value 0.971 | locus YBR231C, strain swc5, stronger effect = lower value 0.987 | locus YBR279W, strain paf1, stronger effect = lower value 0.985 | locus YCL011C, strain gbp2, stronger effect = lower value 0.966 | locus YCL016C, strain dcc1, stronger effect = lower value 0.992 | locus YCL061C, strain MRC1, stronger effect = lower value 0.977 | locus YCL069W, strain vba3, stronger effect = lower value 0.981 | locus YCR088W, strain abp1, stronger effect = lower value 0.98 | locus YDL005C, strain med2, stronger effect = lower value 0.984 | locus YDL040C, strain nat1, stronger effect = lower value 0.988 | locus YDR001C, strain nth1, stronger effect = lower value 0.974 | locus YDR069C, strain doa4, stronger effect = lower value 0.984 | locus YDR137W, strain rgp1, stronger effect = lower value 0.966 | locus YDR159W, strain sac3, stronger effect = lower value 0.965 | locus YDR195W, strain ref2 0.944 | locus YDR297W, strain sur2, stronger effect = lower value 0.979 | locus YDR334W, strain swr1, stronger effect = lower value 0.955 | locus YDR335W, strain msn5, stronger effect = lower value 0.966 | locus YDR392W, strain spt3, stronger effect = lower value 0.973 | locus YEL003W, strain gim4, stronger effect = lower value 0.971 | locus YEL037C, strain rad23, stronger effect = lower value 0.967 | locus YEL061C, strain CIN8 (second series), stronger effect = lower value 0.974 | locus YER015W, strain faa2, stronger effect = lower value 0.975 | locus YER016W, strain bim1, stronger effect = lower value 0.979 | locus YER111C, strain swi4, stronger effect = lower value 0.992 | locus YER155C, strain BEM2 (second series), stronger effect = lower value 0.975 | locus YFR010W, strain ubp6, stronger effect = lower value 0.962 | locus YGL167C, strain pmr1, stronger effect = lower value 0.973 | locus YGL173C, strain kem1, stronger effect = lower value 0.979 | locus YGL227W, strain vid30, stronger effect = lower value 0.987 | locus YGL240W, strain doc1, stronger effect = lower value 0.98 | locus YGL253W, strain hxk2, stronger effect = lower value 0.986 | locus YHR013C, strain ard1, stronger effect = lower value 0.986 | locus YHR027C, strain rpn1, stronger effect = lower value 0.988 | locus YHR030C, strain SLT2, stronger effect = lower value 0.954 | locus YHR079C, strain IRE1, stronger effect = lower value 0.942 | locus YHR142W, strain chs7, stronger effect = lower value 0.963 | locus YJL092W, strain hpr5, stronger effect = lower value 0.966 | locus YJL095W, strain BCK1 (second series), stronger effect = lower value 0.978 | locus YJL095W, strain BCK1, stronger effect = lower value 0.968 | locus YJL115W, strain asf1, stronger effect = lower value 0.969 | locus YJL129C, strain trk1, stronger effect = lower value 0.965 | locus YJL154C, strain vps35, stronger effect = lower value 0.988 | locus YJL164C, strain tpk1, stronger effect = lower value 0.985 | locus YJL166W, strain qcr8, stronger effect = lower value 0.981 | locus YJL187C, strain SWE1, stronger effect = lower value 0.99 | locus YJR066W, strain TOR1, stronger effect = lower value 0.932 | locus YKL160W, strain elf1, stronger effect = lower value 0.981 | locus YKR026C, strain gcn3, stronger effect = lower value 0.97 | locus YKR091W, strain srl3, stronger effect = lower value 0.978 | locus YLL001W, strain dnm1, stronger effect = lower value 0.983 | locus YLL026W, stronger effect = lower value 0.988 | locus YLL041C, strain sdh2, stronger effect = lower value 0.98 | locus YLR027C, strain aat2, stronger effect = lower value 0.986 | locus YLR113W, strain HOG1, stronger effect = lower value 0.941 | locus YLR221C, strain rsa3, stronger effect = lower value 0.982 | locus YLR258W, strain gsy2, stronger effect = lower value 0.986 | locus YLR262C, strain YPT6 (second series), stronger effect = lower value 0.992 | locus YLR320W, strain mms22, stronger effect = lower value 0.988 | locus YLR342W, strain FKS1, stronger effect = lower value 0.991 | locus YLR357W, strain rsc2, stronger effect = lower value 0.99 | locus YLR370C, strain arc18, stronger effect = lower value 0.979 | locus YLR384C, strain iki3, stronger effect = lower value 0.983 | locus YML120C, strain ndi1, stronger effect = lower value 0.962 | locus YMR058W, strain fet3, stronger effect = lower value 0.969 | locus YMR125W, strain sto1, stronger effect = lower value 0.946 | locus YMR129W, stronger effect = lower value 0.97 | locus YMR205C, strain PFK2, stronger effect = lower value 1.01 | locus YMR231W, strain pep5, stronger effect = lower value 0.992 | locus YNL071W, strain lat1, stronger effect = lower value 0.988 | locus YNL183C, strain NPR1, stronger effect = lower value 0.926 | locus YNL209W, strain ssb2, stronger effect = lower value 0.981 | locus YNL248C, strain rpa49, stronger effect = lower value 0.948 | locus YNL322C, strain KRE1 (second series), stronger effect = lower value 0.964 | locus YNR049C, strain mso1, stronger effect = lower value 0.978 | locus YOR001W, strain rrp6, stronger effect = lower value 0.95 | locus YOR070C, strain gyp1, stronger effect = lower value 0.998 | locus YOR080W, strain dia2, stronger effect = lower value 0.971 | locus YOR083W, strain WHI5, stronger effect = lower value 0.969 | locus YOR106W, strain vam3, stronger effect = lower value 0.972 | locus YOR231W, strain MKK1, stronger effect = lower value 0.96 | locus YOR265W, strain rbl2, stronger effect = lower value 0.983 | locus YOR270C, strain vph1, stronger effect = lower value 0.94 | locus YOR290C, strain snf2, stronger effect = lower value 0.975 | locus YPL051W, strain arl3, stronger effect = lower value 0.996 | locus YPL078C, strain atp4, stronger effect = lower value 0.976 | locus YPL106C, strain sse1, stronger effect = lower value 0.953 | locus YPL240C, strain hsp82, stronger effect = lower value 0.972 | locus YPL256C, strain CLN2, stronger effect = lower value 0.95
